Screening data deposited in PubChem BioAssay by National Center for Advancing Translational Sciences (NCATS).
NPSR antagonist: blocks cAMP signaling of the human neuropeptide S receptor | actives 1% (n = 220,000) | CHO-NPSR cells, cAMP TR-FRET, antagonist mode | Q6W5P4 | Potency, µM (series often up to 38.3 µM), most hits filed as inhibitors; further: nearly all actives have a fitted effect of over 50% in size
Target sequence (Q6W5P4 whole entry, looked up): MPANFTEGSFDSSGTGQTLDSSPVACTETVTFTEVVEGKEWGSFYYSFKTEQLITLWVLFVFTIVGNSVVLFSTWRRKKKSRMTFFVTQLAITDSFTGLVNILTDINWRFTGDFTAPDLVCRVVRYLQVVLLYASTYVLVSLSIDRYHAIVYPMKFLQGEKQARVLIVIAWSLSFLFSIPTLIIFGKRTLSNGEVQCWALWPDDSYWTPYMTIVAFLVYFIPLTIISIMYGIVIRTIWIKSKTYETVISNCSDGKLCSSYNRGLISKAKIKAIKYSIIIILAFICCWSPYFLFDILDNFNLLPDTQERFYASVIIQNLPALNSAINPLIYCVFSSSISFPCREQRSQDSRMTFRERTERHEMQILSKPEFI
IMPase Li cell: membrane-permeable IMPase blocker, potentiated with lithium. CHO-M1 cells, IP1 TR-FRET (IP-One), carbachol + lithium. Potency, µM (highest dose often 59.4 µM), actives largely listed as inhibitors. actives 0.35% (n = 210,000). AID 1457;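 further: IP1 builds up when IMPase is blocked and the TR-FRET signal falls; nearly all actives have a fitted effect of over 50% in size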
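Steps: plate 2000 CHO-M1 cells per well and culture 16–30 h; add compound and lithium; incubate 30 min, 37C; add d2-IP1 tracer and Eu cryptate anti-IP1 antibody in lysis buffer; read after 10 min at room temperature.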
HttQ103 aggreg: reduces HttQ103-GFP aggregates in PC12 cells; PC12 HttQ103-GFP aggregates, Acumen cytometry, 40 h; actives 1.1% (n = 220,000); Potency, µM (titrated, usually from 46.1 µM), actives largely listed as inhibitors; further: nearly all actives have a fitted effect of over 60% in size
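Using laser scanning cytometry, GFP-positive aggregates were counted after lysis of PC12 cells induced with 100 nM tebufenozide to express HTT exon 1 Q103–GFP. Compounds were tested in titration.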
ERK EGF block: blocks ERK signaling stimulated by EGF. HEK293-V1b, EGF-stimulated phospho-ERK AlphaScreen. Potency, µM (titrated, usually from 11.5 µM), actives largely listed as inhibitors. actives 0.41% (n = 130,000); further: nearly all actives have a fitted effect of over 55% in size
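Stably V1b-transfected HEK293 cells; 30 min compound, then EGF 25 nM final for 5 min at 37C; 10 min lysis; phospho-ERK by AlphaScreen after 5 hr beads at room temperature.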
HTT ATP protect: protects HTT-Q103 PC12 cells, measured by ATP | PC12 HTT-Q103 induced, cytoprotection, ATP luminescence, 40 h | Potency, µM (series often up to 56.4 µM), hits mostly activators | actives 0.14% (n = 230,000); further: nearly all actives have a fitted effect of over 45% in size
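Compounds added alongside 100 nM tebufenozide, which induces toxic Q103 huntingtin exon 1-GFP in stable PC12 cells; surviving cells quantified by luminescent ATP measurement. Medium: phenol red-free DMEM, 5% equine and 5% calf serum.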
Hits are given with their value; 0 = inactive; ? = inconclusive; - = not tested or not shown; [ ] = dose if it differs, or a comment. Most compounds without a hit are left out; they make up all but 1.9% or so of the library. The call rests on the fitted dose curve; in most records, active means well fitted curve in the direction sought with a large enough effect; inconclusive means small, poorly fitted or top-dose-only effect, or another doubt; inactive means no such curve, though single readings can be large; an effect the other way counts as inactive or inconclusive.

SMILES	NPSR antagonist	IMPase Li cell	HttQ103 aggreg	ERK EGF block	HTT ATP protect
Clc1ccc(-c2csc(=Nc3cccnc3)n2CCCn2ccnc2)cc1Cl	0	0	11µM	?	0[10 µM]
S=c1[nH]nc(-c2ccccc2)o1	0	11µM	0	-	0
COc1cc(C)ccc1OCCOc1cc(C)ccc1Cl	10µM	0	0	?	0
CCOC(=O)C1=C(Cc2ccc(C)cc2)C(=O)c2ccccc2C1=O	10µM	0	?	-	0
COc1cc2c(cc1OC)/C(=C/C(=O)N1CCOCC1)NC(C)(C)C2	0	0	?	-	0[10 µM]
FC(F)(F)c1cc(NC(=S)NC23CC4CC(CC(C4)C2)C3)cc(C(F)(F)F)c1	-	0	-	0	0
Cn1c(=O)c(-c2ccc(Cl)cc2)nc2cnc(Oc3ccccc3)nc21	-	11µM	-	0	0
Cc1[nH]n(-c2ccccc2)c(=O)c1N=Nc1nccs1	0	0	11µM	-	0
CC(=O)C1=C(O)C(=O)N(c2cccnc2)C1c1ccc(Cl)cc1 (centres undefined)	0	6.3µM	0	-	0
O=c1[nH]c(=O)n(-c2ccc(F)cc2)c2c1C(C(F)(F)F)(C(F)(F)F)N=C(c1ccc(F)cc1)N2	0	0	3.2µM	0	0[10 µM]
C[C@@]12C[C@H](O)C3[C@H](CCC4=CC(=O)CC[C@]43C)[C@H]1CC[C@@H]2c1csc(-c2ccccc2)n1 (some centres undefined)	-	0	-	-	-
CCCN1C(=O)C2(C(C(=O)c3ccc(C)o3)=C(O)C(=O)N2CCCN2CCOCC2)c2ccccc21 (centres undefined)	0	10µM	0	-	0[0.074 µM]
Cc1ccc(Sc2c(C=O)c3ccccc3n2C)cc1	?	?	10µM	-	0[10 µM]
CC1CCCN(C2=C(NS(=O)(=O)c3ccc(Cl)cc3)C(=O)c3ccccc3C2=O)C1 (centres undefined)	0	0	0	10µM	0[10 µM]
N#Cc1c(NC(=O)Cn2c(=O)oc3ccccc32)oc(-c2ccccc2)c1-c1ccccc1	0	0	20µM	-	0
CCOc1ccc(NC(=O)Nc2cc(OCC(F)(F)F)cc(OCC(F)(F)F)c2)cc1	0	0	0	0	0[10 µM]
CCCCOc1ccc(S(=O)(=O)Nc2cccnc2)cc1	0	0	11µM	-	0
O=C1c2ccccc2C(=O)c2c1ccc(O)c2O	-	0	0	?	0[1.9 µM]
CCc1cccc(C)c1NC(=O)CSc1nc(-c2ccccc2F)nc2nc[nH]c12	0	?	0	0	0[10 µM]
O=S(=O)(O)c1cc(O)c2c(N=Nc3ccc(Nc4ccccc4)c4c(S(=O)(=O)O)cccc34)cc(S(=O)(=O)O)cc2c1	-	-	0	-	0
CC1(C)Cc2ccccc2/C(=C/C(=O)N2CCCCCC2)N1	7.9µM	0	0	-	0
CN1/C(=C/c2cc[n+](C)c3ccccc23)C=Cc2ccccc21	?	0	2.5µM	10µM	0
CC1CCN(c2nc(-c3ccccc3O)nc3ccccc23)CC1	0	0	0	-	0
CC(C)(C)c1cc(Br)c(O)c(N=Nc2ccc(S(=O)(=O)N3CCOCC3)cc2)c1	0	0	0	25µM	0[10 µM]
Cn1ncc([N+](=O)[O-])c1C(=O)Nc1ccn(Cc2ccccc2F)n1	0	0	0	-	0
SMILES	NPSR antagonist	IMPase Li cell	HttQ103 aggreg	ERK EGF block	HTT ATP protect
Cc1cc(C)c2cccc(N)c2n1	0	0	0[9.22 µM]	0	0[10 µM]
C/C(=N\NC(N)=S)C1C2C3CC4C5CC(C42)C1C53 (centres undefined)	0	0	0	0	11.2µM
COc1ccc(N2C(=O)[C@@H]3[C@H](C2=O)[C@H](C(C)=O)N2c4ccccc4C=C[C@@H]32)cc1	0	-	0[9.22 µM]	0	0[10 µM]
Nc1ccc2c(c1)C(=O)C(=O)c1ccccc1-2	10µM	0	0.79µM	-	0[10 µM]
Cc1noc(NS(=O)(=O)c2cccc3c(N(C)C)cccc23)c1C	-	0	-	0	0
CN(C(=O)COc1ccccc1C(=O)NCCOc1ccccc1)c1ccccc1	?	0	?	32µM	-
O=c1[nH][nH]cc1C=Nc1cc(Cl)ccc1O	0	0	0	0	14µM
CCN(CC)CCn1nc2c3c(cccc3c1=O)-c1ccccc1-2	0	0	0.63µM	0	0[10 µM]
Cc1ccc2oc(-c3cccc(NC(=O)Cc4cccs4)c3)nc2c1	0	0	?	-	0
COC(=O)c1ccc(C(NC(=O)OCc2ccccc2)/C(=C/[C@@H](C)C(=O)N(C)Cc2cccnc2)c2cccnc2)cc1 (some centres undefined)	-	0	-	0	0
O=C(Cn1cc(/C=C\[N+](=O)[O-])c2ccccc21)Nc1ccccc1	13µM	-	0[9.22 µM]	?	0[10 µM]
Cc1ccc(-c2cc(-c3n[nH]c(=S)o3)c3ccccc3n2)cc1	0	0	0	0	0[10 µM]
COc1ccccc1NS(=O)(=O)c1ccc(N/N=C(\C)C(C)C)c([N+](=O)[O-])c1	0	0	0	?	0[10 µM]
CCOC(=O)N1CCC(c2cc(=O)n3[nH]c(-c4ccccc4)cc3n2)CC1	0	0	0	-	0[10 µM]
COc1ccc2cc3c(N)nn(C(=O)c4ccccc4[N+](=O)[O-])c3nc2c1	0	0	?	0	0[10 µM]
C=CCN1C(=O)C2(C(C(=O)c3ccc(C)o3)=C(O)C(=O)N2CCCN2CCOCC2)c2ccccc21 (centres undefined)	0	-	0	-	0[0.074 µM]
COc1cc(/C=N/Nc2nc(-c3ccc(S(=O)(=O)N(C)C)cc3)cs2)ccc1O	?	-	?	8.9µM	0[10 µM]
O=C(c1ccco1)N1CCC2(CC1)CCN(c1ccc(-c3ccccc3)cc1)CC2	-	0	-	0	0
CCOC(=O)c1c(NC(=O)c2ccco2)sc2c1CCCCC2	?	0	0	-	0
CC(=O)OCC(=O)Nc1ccc([N+](=O)[O-])cc1Cl	0	0	0	0	0
CC(C)C(NC(=O)C(CC(=O)O)NC(=O)C(CCCCN)NC(=O)C(N)CCCN=C(N)N)C(=O)NC(Cc1ccc(O)cc1)C(=O)O (centres undefined)	-	-	0	-	0
Cc1ccc(C)c(N2CCN(C(=O)Nc3ccc4c(c3)N(C)C(=O)CS4)CC2)c1	0	0	22.4µM	0	0
COC(=O)CC1c2ccccc2C=C(C2CC2)N1C(=O)OC (centres undefined)	-	0	-	0	0
CC(c1ccon1)N(C)Cc1cn(Cc2ccccc2)nc1-c1ccc2c(c1)OCO2 (centres undefined)	?	-	14µM	0	0
Fc1cccc2sc(Nc3nnc(-c4ccccc4)o3)nc12	?	0	11µM	0	0[1.9 µM]
Cc1cc(C)n(-c2nnc(NCc3ccc(Cl)cc3)nn2)n1	0	0	?	?	0
CCN(CC)S(=O)(=O)c1ccc(Oc2ccccc2OC)cc1	0	-	0[9.22 µM]	0	0[10 µM]
CC(C)n1c(SCC(=O)Nc2nc3c(s2)CCCC3)nc2c1c(=O)n(C)c(=O)n2C	0	0	13µM	?	0[10 µM]
COc1cc2c(cc1OC)-c1cc3ccc4c(c3c[n+]1CC2)OCO4	13µM	0	0	0	-
COc1ncc2nc(-c3cc(F)cc(F)c3)c(=O)n(Cc3cccs3)c2n1	-	0	-	0	0
